Data on 22 compounds can be found in PubChem BioAssay (NCATS).

Values joined by “and” are separate entries in the source; they are usually repeats but may differ in a detail not shown here. Identical values can stand only once. Values without a mark were called inactive. Inconclusive results are not listed. Active and inactive are the calls of the source. Unless noted, calls follow the shape of the dose curve; as a rule, active = well fitted curve in the direction sought with a large enough effect; inconclusive = small, poorly fitted or top-dose-only effect, or another doubt; inactive = no such curve, though single readings can be large; an effect the other way counts as inactive or inconclusive.

Assay [1] is described as follows: qHTS assay to identify small molecule inhibitors of chordoma cells - UCH-1 (AID 1259355). Also: nearly all actives have a fitted effect of over 55% in size. A digest of the protocol:
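Cells (800/well) were seeded and left overnight at 37 C, 5% CO2, then treated with drugs at 15 concentrations plus a combination mix of auranofin, camptothecin, doxorubicin, rubitecan and topotecan. Viability after 48hr was read by CellTiter-Glo luminescence.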
Background: In qHTS, concentration-response curves come from the screen itself.

Assay [2] can be described thus: qHTS assay to identify small molecule inhibitors of chordoma cells - UCH-2 (AID 1259356).
Assay [3] in a line: NS1 protein of Zika virus - qHTS assay to identify small molecule inhibitors in human HEK 293 cells (AID 1347053). Also: nearly all actives have a fitted effect of over 55% in size. The method in brief: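 Inhibition of NS1 expression was scored in HEK 293 cells given compound 1 h ahead of MR766 virus (MOI = 0.5). Following 24 h at 37 C, two anti-NS1 antibodies generated a TR-FRET signal, scaled between uninfected and infected controls.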
Assay [4] is described as follows: qHTS of pediatric cancer cell lines to identify multiple opportunities for drug repurposing: Primary screen for DAOY cells (AID 1347090). Also: nearly all actives have a fitted effect of over 55% in size. Also: potency is read from the fitted curve at half-maximal effect. The method in brief:
(§1)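 Viability measured as metabolically active cells via CellTiter-Glo luminescence following 48 hours of compound exposure, 11-point dilutions in confirmatory testing. 500-1,000 cells/well plated 5 hours before dosing; controls were DMSO and 2.3 µM bortezomib.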

The nature of assay [5]: qHTS of pediatric cancer cell lines to identify multiple opportunities for drug repurposing: Primary screen for SJ-GBM2 cells (AID 1347091). A digest of the protocol: as §1
A short description of assay [6]: qHTS of pediatric cancer cell lines to identify multiple opportunities for drug repurposing: Primary screen for TC32 cells (AID 1347089). Also: nearly all actives have a fitted effect of over 60% in size. A digest of the protocol: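 qHTS, TC32, 48 h drug treatment, CellTiter-Glo luminescence as a proxy for metabolically active cells; primary top concentration 46 µM (MIPE 11-pt, NPC 8-pt); confirmatory 11-pt.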
Assay [7] in a line: P-glycoprotein substrates identified in KB-8-5-11 adenocarcinoma cell line, qHTS therapeutic library screen (AID 1346987). Also: nearly all actives have a fitted effect of over 65% in size. Also: potency is read from the fitted curve at half-maximal effect. The method in brief:
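P-gp-mediated resistance screen: KB-8-5-11 cells treated 72 h with compounds in dose-response. CellTiter-Glo viability.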

Assay [8] deals with T1, Tyrosine-protein phosphatase non-receptor type substrate 1 (Homo sapiens) + Leukocyte surface antigen CD47 (Homo sapiens) (UniProt P78324+Q08722). The assay can be described thus: CD47-SIRPalpha protein protein interaction - LANCE assay qHTS validation (AID 1347057; active = well fitted curve in the direction sought with a large enough effect in the signal ratio, with a control signal flat, not every such curve was filed as active; the % refers to the signal ratio). A digest of the protocol:
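First, His-tagged CD47 and Eu-labelled anti-His antibody met the compound for 30 min; next, site-specifically biotinylated SIRPalpha was added for 30 min; finally streptavidin-APC was added before reading the TR-FRET ratio.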

Assay [9] concerns the target T1, Tyrosine-protein phosphatase non-receptor type substrate 1 (Homo sapiens) + Leukocyte surface antigen CD47 (Homo sapiens). The assay can be described thus: CD47-SIRPalpha protein protein interaction - HTRF assay qHTS validation (AID 1347058; active = well fitted curve in the direction sought with a large enough effect in the signal ratio, not every such curve was filed as active; the % refers to the signal ratio;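 also: recombinant soluble extracellular CD47 with His tag and biotinylated SIRPalpha domains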). A digest of the protocol: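 TR-FRET read (Ch1/Ch2 ratio) of soluble extracellular CD47 and Avi-biotinylated SIRPalpha domains in PBS pH 7.4 with 0.05% IGEPAL; 7-point compound titration. Sequential 30 min room-temperature steps; non-biotinylated SIRPalpha as control inhibitor.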
Background: TR-FRET usually uses a lanthanide donor and a delayed reading to cut background.

Assay [10] has as its target Parathyroid hormone/parathyroid hormone-related peptide receptor (Homo sapiens) (UniProt Q03431). The assay can be described thus: qHTS for PTHR1 Agonists: Optimization Screen against the NCGC LOPAC library (AID 1347079).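 Also: GloSensor cAMP luminescence in HEK-293 GP2 cells expressing human PTHR1 with IBMX.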 A digest of the protocol:
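Compounds were tested across a qHTS titration. PTHR1-expressing GP2 cells report cAMP rises via GloSensor luminescence after 1 hr compound exposure at 37C with IBMX present.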

The nature of assay [11]: Natriuretic polypeptide receptor (hNpr1) antagonism - Pilot counterscreen GloSensor control cell line (AID 1347045; calls by dose curve). The method in brief: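 This counterscreen uses HEK293 cells expressing the GIP/pGS-40F cGMP biosensor. Compound-treated cells are challenged with 50 uM sodium nitroprusside, and the luciferase signal is compared before and after stimulation.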
Assay [12] deals with Atrial natriuretic peptide receptor 1 (Homo sapiens) (UniProt P16066). The experiment in a line: Natriuretic polypeptide receptor (hNpr1) antagonism - Pilot screen (AID 1347049; calls by dose curve;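 also: agonist-evoked cGMP luminescence read 20 min after hNppA addition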). A digest of the protocol: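 HEK293 cells expressing hNpr1 and GloSensor cGMP luciferase, 1500/well, loaded with 2% GloSensor reagent 2 h, compound 30 min at room temperature; luminescence read before and 20 min after 0.1 nM hNppA stimulation.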
Sequence of Atrial natriuretic peptide receptor 1 (Homo sapiens) (P16066 whole entry, looked up): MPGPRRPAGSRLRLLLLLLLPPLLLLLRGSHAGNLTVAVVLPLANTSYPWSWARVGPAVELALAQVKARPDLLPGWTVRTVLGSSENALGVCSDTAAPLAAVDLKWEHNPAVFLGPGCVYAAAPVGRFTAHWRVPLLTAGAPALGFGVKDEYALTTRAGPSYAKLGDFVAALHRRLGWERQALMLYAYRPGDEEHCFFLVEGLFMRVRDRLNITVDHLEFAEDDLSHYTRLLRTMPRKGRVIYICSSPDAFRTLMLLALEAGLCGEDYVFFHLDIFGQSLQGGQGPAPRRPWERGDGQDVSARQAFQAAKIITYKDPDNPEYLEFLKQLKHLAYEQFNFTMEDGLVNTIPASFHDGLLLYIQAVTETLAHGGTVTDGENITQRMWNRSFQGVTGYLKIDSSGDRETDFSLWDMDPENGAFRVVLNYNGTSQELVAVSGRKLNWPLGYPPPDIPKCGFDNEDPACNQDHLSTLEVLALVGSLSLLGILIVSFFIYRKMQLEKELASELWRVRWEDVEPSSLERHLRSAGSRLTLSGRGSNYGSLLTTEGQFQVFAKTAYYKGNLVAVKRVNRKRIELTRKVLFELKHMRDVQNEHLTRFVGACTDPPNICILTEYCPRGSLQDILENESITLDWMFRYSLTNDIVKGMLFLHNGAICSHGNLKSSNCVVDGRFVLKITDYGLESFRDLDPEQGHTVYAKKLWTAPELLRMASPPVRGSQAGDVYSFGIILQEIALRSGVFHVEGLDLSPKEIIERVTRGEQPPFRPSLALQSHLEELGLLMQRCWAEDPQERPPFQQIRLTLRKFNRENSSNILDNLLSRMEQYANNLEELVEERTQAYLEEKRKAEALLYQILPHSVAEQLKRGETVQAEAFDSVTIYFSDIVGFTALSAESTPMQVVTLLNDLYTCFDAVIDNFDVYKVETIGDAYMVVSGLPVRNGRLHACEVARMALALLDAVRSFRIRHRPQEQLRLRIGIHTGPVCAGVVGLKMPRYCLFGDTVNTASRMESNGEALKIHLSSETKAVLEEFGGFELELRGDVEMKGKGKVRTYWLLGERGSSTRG

The target of assay [13] is Atrial natriuretic peptide receptor 2 (Homo sapiens) (UniProt P20594). The assay can be described thus: Natriuretic polypeptide receptor (hNpr2) antagonism - Pilot subtype selectivity assay (AID 1347050; calls by dose curve). The method in brief: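 HEK293 cells expressing hNpr2 and a GloSensor cGMP luciferase sensor, 1500/well, preloaded 2 h with 2% GloSensor reagent, compound 30 min, then 1 nM hNppC for 20 min. Antagonism from luminescence after versus baseline pre-read; LOPAC in 1:5 titrations.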
Sequence of Atrial natriuretic peptide receptor 2 (Homo sapiens) (P20594 whole entry, looked up): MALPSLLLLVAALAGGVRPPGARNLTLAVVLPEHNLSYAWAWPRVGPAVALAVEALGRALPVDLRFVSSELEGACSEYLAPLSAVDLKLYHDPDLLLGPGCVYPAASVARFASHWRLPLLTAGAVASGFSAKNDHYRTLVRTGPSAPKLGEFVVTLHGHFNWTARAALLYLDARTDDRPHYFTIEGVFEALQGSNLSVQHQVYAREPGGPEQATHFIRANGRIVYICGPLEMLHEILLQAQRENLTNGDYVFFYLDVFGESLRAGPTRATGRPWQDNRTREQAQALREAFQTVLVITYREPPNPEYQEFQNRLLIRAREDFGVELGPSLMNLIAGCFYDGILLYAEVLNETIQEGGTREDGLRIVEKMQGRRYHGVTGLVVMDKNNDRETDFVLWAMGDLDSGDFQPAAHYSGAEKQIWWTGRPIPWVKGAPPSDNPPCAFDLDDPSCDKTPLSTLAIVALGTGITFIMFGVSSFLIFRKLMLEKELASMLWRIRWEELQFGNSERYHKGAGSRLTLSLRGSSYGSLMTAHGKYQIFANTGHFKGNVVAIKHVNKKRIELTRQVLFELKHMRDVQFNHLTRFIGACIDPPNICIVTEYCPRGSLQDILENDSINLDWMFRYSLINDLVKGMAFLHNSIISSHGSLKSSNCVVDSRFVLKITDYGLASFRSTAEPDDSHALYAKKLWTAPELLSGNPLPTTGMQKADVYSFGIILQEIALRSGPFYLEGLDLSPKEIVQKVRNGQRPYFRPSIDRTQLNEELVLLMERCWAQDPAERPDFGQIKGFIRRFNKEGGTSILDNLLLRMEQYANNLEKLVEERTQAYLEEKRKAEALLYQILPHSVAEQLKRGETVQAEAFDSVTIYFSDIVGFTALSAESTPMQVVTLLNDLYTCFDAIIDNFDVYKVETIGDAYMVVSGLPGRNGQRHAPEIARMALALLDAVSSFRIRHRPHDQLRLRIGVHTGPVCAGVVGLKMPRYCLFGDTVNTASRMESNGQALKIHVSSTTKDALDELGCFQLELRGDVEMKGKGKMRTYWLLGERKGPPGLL

For assay [14], the target named is T1, Tyrosine-protein phosphatase non-receptor type substrate 1 (Homo sapiens) + Leukocyte surface antigen CD47 (Homo sapiens). The experiment in a line: CD47-SIRPalpha protein protein interaction - Alpha assay qHTS validation (AID 1347059).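 Also: bead proximity luminescence from CD47 binding SIRPalpha after compound preincubation with SIRPalpha.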 The method in brief: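 Biotinylated Avi-tagged SIRPalpha (25 nM) preincubated 30 min with compound, then His-tagged CD47 (12.5 nM) added 30 min; AlphaScreen with Ni-NTA acceptor and streptavidin donor beads. PBS pH 7.4, 0.05% IGEPAL, room temperature; 7-point titrations.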

The nature of assay [15]: P-glycoprotein substrates identified in KB-3-1 adenocarcinoma cell line, qHTS therapeutic library screen (AID 1346986). Also: nearly all actives have a fitted effect of over 60% in size. To be noted: KB-3-1 parental cells viability, CellTiter-Glo, 72 h; at 44.5 µM (top of the series) unless noted. The method in brief:
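Compounds were tested in dose-response against KB-3-1 and KB-8-5-11 cells at 37 degree C for 72 h, and viability was measured by luminescence. AC50 values came from curve fitting with class-based activity calls.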

T1 sequence (P78324 whole entry, looked up): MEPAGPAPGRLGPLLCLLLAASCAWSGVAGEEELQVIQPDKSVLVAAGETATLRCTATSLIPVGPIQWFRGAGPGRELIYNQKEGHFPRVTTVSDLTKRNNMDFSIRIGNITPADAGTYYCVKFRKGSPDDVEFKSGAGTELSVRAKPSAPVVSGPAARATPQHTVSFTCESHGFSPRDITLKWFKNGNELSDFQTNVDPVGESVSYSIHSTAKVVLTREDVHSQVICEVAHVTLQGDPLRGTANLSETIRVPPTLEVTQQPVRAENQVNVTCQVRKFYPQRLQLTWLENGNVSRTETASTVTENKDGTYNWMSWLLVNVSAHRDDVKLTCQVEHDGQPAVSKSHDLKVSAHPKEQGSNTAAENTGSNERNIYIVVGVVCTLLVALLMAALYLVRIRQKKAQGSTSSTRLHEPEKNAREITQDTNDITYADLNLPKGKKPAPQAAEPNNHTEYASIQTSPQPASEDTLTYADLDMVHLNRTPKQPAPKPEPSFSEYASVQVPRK
T1 sequence (Q08722 whole entry, looked up): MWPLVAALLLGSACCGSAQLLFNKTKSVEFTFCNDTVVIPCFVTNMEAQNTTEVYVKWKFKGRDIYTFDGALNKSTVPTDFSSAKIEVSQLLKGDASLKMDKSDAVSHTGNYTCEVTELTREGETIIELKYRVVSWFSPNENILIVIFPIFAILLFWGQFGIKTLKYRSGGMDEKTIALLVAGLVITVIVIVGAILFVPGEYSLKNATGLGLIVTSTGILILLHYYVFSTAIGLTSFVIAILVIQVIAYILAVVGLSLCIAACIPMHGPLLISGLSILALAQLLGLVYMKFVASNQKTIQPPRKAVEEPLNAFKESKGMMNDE
Sequence of Parathyroid hormone/parathyroid hormone-related peptide receptor (Homo sapiens) (Q03431 whole entry, looked up): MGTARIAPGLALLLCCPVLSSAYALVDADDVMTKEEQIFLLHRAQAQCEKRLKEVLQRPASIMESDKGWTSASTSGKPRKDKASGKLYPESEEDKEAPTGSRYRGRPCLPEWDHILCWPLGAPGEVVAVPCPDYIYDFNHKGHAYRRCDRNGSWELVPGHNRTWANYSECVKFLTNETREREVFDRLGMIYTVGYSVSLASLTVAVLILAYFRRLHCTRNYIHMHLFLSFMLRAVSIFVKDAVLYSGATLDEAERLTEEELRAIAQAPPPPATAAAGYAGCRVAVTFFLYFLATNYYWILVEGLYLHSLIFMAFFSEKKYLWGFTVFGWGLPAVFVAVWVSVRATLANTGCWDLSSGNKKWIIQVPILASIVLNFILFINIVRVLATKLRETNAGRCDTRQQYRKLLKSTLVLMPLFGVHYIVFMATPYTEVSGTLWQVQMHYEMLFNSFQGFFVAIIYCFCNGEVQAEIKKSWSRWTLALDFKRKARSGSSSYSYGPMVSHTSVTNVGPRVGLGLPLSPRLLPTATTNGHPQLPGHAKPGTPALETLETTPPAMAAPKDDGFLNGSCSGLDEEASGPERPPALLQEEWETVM

In the case of `CC(COc1ccccc1)NC(C)C(O)c1ccc(O)cc1` (configuration not stated), the Potency entry in assay [1], in [3], in [4] and in assay [5] was “inactive” each time. Besides, the compound was called inactive in [2].
In the case of `CCN(CC)CCNC(C(=O)OCCC(C)C)c1ccccc1` (configuration not stated), the Potency result in [1], in [3], in assay [4] and in assay [5] was “inactive” each time. The outcome in assay [2] was inactive.
With `COc1ccc2c(c1)C(=O)N(CCc1ccc(S(=O)(=O)NC(=O)NC3CCCCC3)cc1)C(=O)C2(C)C`, the Potency result in assay [1], in assay [3], in assay [4] and in [5] was “inactive” in each case. For the same compound, in assay [2], the result was inactive.
Turning to `CN1[C@@H]2CC[C@H]1CC(OC(=O)C(O)c1ccccc1)C2` (some centres not stated), the Potency result in [1], in [3], in [6], in assay [4] and in assay [5] was “inactive” in each case. Further, the result in [2] was inactive.
For the compound `CC1(C)Oc2ccc(C#N)cc2[C@@H](N2CCCC2=O)[C@@H]1O`, the Potency result in assay [1], in assay [3], in assay [4] and in assay [5] was “inactive” each time. Also, the result in assay [2] was inactive.
With `CC(C)(C)NCC(O)COc1ccc(NC(=O)NC2CCCCC2)cc1` (configuration not stated), the compound was classed as inactive in [2]. Further, the Potency result in assay [7], in assay [3], in assay [6], in [4] and in [5] was “inactive” each time.
As to `CSc1ccc2c(c1)N(CCC1CCCCN1C)c1ccccc1S2` (configuration not stated), the outcome in assay [2], in assay [8] and in [9] was inactive. Further, the Potency is 18.4 µM (active) in assay [7] and 16.8 µM (active) in assay [4]. In addition, the Potency entry in assay [3] and in assay [10] was “inactive” throughout.
`C[C@]12CC[C@@H]3c4ccc(O)cc4CC[C@H]3[C@@H]1CC[C@@H]2OC(=O)CCC1CCCC1`: the compound was classed as inactive in assay [2]. The Potency in assay [7] was 6.51 µM (active) and 8.2 µM (active). Further, the Potency result in assay [3] and in assay [6] was “inactive” throughout.
Consider `OCc1cc(C(O)CNCCCCCCOCCCCc2ccccc2)ccc1O` (configuration not stated), for which the compound was called inactive in assay [2], in assay [11], in assay [12], in [8], in assay [9] and in assay [14]. Moreover, the Potency entry in [7], in [13], in [3], in [10], in [6] and in assay [4] was “inactive” each time.
With `O=C1N=C(O)CN1/N=C/c1ccc(-c2ccc([N+](=O)[O-])cc2)o1`, the outcome in [2], in assay [11], in [12] and in assay [14] was inactive. Besides, the Potency entry in assay [7], in assay [13], in assay [3], in assay [10], in [4] and in assay [5] was “inactive” in each case.
In the case of `COC(=O)[C@H]1[C@H]2C[C@@H]3c4[nH]c5cc(OC)ccc5c4CCN3C[C@H]2C[C@@H](OC(=O)COc2ccc(OC)cc2)[C@@H]1OC`, the Potency result in assay [1], in [3], in assay [6], in [4] and in [5] was “inactive” each time. The compound was classed as inactive in assay [2].
Take `CNC(=O)Oc1ccc2c(c1)[C@]1(C)CCN(C)[C@@H]1N2C`: the outcome in assay [2], in [15], in assay [11], in assay [8] and in [14] was inactive. The Potency entry in assay [7], in assay [13], in [3], in [10], in assay [6] and in [4] was “inactive” throughout. Further, the Potency result in assay [5] was “inactive”.
Turning to `CCOc1nc2cccc(C(=O)O)c2n1Cc1ccc(-c2ccccc2-c2nn[nH]n2)cc1`, the Potency result in assay [1], in assay [3], in assay [6], in assay [4] and in assay [5] was “inactive” in each case. In addition, the result in assay [2] was inactive.
As for `CCCCN(CCCC)CCCOC(=O)c1ccc(N)cc1`, the Potency result in assay [1], in assay [3], in [4] and in assay [5] was “inactive” in each case. For the same compound, the compound was classed as inactive in assay [2].
`NCCNCCNCCN`: the compound was classed as inactive in [2]. Moreover, the Potency entry in assay [7], in assay [3], in [6], in [4] and in assay [5] was “inactive” throughout.
On to `O=C(O)c1ccccc1O`, for which, in [2], the result was inactive. Besides, the Potency result in assay [7], in assay [3], in assay [6], in [4] and in assay [5] was “inactive” throughout.
Take `O=c1cc(CO)occ1O`: the outcome in [2] was inactive. Besides, the Potency entry in [7], in [3], in [6], in assay [4] and in assay [5] was “inactive” each time.
As to `C[C@]12C[C@H](O)[C@H]3[C@@H](CCC4=CC(=O)CC[C@@]43C)[C@@H]1CC[C@@H]2C(=O)CO`, the result in [2], in assay [11], in assay [12], in assay [8], in assay [9] and in assay [14] was inactive. The Potency result in [13], in assay [3], in assay [10], in assay [4] and in [5] was “inactive” each time.
Take `NC(=O)NC(=O)Cc1ccccc1`: the compound was called inactive in [2]. Further, the Potency entry in [7], in [3], in assay [6], in assay [4] and in assay [5] was “inactive” in each case.
`O=C(O)[C@H](O)c1ccccc1`: in assay [2], the outcome was inactive. In addition, the Potency entry in assay [7], in assay [3], in assay [6], in [4] and in assay [5] was “inactive” each time.
With `CCOC(=O)[C@H](CCc1ccccc1)N[C@@H](C)C(=O)N1C(=O)N(C)C[C@H]1C(=O)O`, the result in assay [2] was inactive. The Potency result in assay [7], in [3], in assay [6], in [4] and in [5] was “inactive” in each case.
As for `[O-][n+]1cccc(CO)c1`, the result in assay [2] was inactive. Further, the Potency entry in assay [7], in assay [3], in [6], in assay [4] and in assay [5] was “inactive” in each case.
